Test results taken from PubChem BioAssay AID493131 (Broad Institute, 2011).
About 3,300 (0.97%) of roughly 340,000 compounds were called active.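 Rule for the calls: active = mean activation above about 17%, with every replicate also reaching it (limit read from the data, passing the limit was not always enough); inconclusive = only one of the two conditions met; inactive = the rest.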 This excerpt belongs to a sample that is enriched for actives.

molecular target: Protein FosB (Mus musculus) (UniProt P13346); assay: activators of delta FosB homodimer, primary screen, biochemical, fluorescence polarization, TAMRA-CDK5 oligo, single point (AID 493131); conditions: purified delta FosB, at 25 µM, stronger effect = higher value, percent of positive-control signal above neutral wells;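 note: fluorescence polarization rise as delta FosB binds a TAMRA Cdk5 AP-1 oligo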
Sequence (P13346 whole entry, looked up): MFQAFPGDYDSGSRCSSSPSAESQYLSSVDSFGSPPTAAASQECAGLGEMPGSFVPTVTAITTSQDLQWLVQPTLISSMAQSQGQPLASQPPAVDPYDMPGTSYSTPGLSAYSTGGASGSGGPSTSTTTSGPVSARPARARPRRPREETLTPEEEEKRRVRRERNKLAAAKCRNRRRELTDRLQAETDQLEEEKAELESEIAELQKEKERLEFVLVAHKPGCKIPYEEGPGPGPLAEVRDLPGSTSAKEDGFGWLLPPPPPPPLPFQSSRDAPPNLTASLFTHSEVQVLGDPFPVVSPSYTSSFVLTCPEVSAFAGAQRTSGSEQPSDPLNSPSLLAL

SMILES	activation
NC(=O)Nc1ccc(C(=O)OCC(=O)NC2CCCc3ccccc32)cc1 (stereo not given)	0.99% (inactive)
Nc1ccn(CC(=O)N2CCN(c3ccccn3)CC2)c(=O)n1	-4.48% (inactive)
Cc1ccc(NC(=O)NNC(=O)c2sccc2-n2cccc2)cc1	-2.71% (inactive)
COc1ccc(C2NC(=O)c3ccccc3N2)cc1 (stereo not given)	-0.293% (inactive)
COc1ccc(Cn2c(=S)[nH]c3cc(C(=O)N4CCCCC4)ccc3c2=O)cc1	67.5% (active)
Cc1cc(SCC(=O)NCCN2C(=O)CSC2=O)nc2ccccc12	5.19% (inactive)
COc1ccc(Nc2nc(NCc3ccco3)nc(N/N=C/c3ccccc3Cl)n2)cc1	43% (active)
CC(=O)Nc1ccc(NC(=O)COc2ccc(-c3ccccc3)cc2)cc1	14.5% (inactive)
COc1cc(C)ccc1OCC(=O)OCC(=O)c1ccc[nH]1	6.43% (inactive)
Cc1ccccc1NC(=O)c1ccc(COc2ccc3c(C)cc(=O)oc3c2)cc1	22.2% (active)
CC(=O)Nc1ccc(S(=O)(=O)N2CCSCC2)cc1	-10.4% (inactive)
COc1ccc(OC)c(C(=O)c2ccc(Cl)cc2)c1	6.81% (inactive)
Cc1ccc(NNC(=O)c2cccs2)cc1Cl	-4.02% (inactive)
COc1ccc(CCN(Cc2cc3cccc(C)c3[nH]c2=O)C(=O)N2CCCC2)cc1OC	-15.7% (inactive)
O=C(Nc1ccccc1)c1ccc(NC(=O)c2cccs2)cc1	19% (active)
COc1ccc(OC)c(CNC(=O)Cn2nc(C)c3c(C)n(-c4ccc(C)cc4)nc3c2=O)c1	113% (active)
Cc1ccc(NC(=O)COc2ccc(/C=C3/NC(=O)NC3=O)cc2)cc1	73.1% (active)
COc1cc(C(C)=O)ccc1OC(C)C(=O)Nc1ccc(S(=O)(=O)N2CCCC2)cc1 (stereo not given)	-5.8% (inactive)
C#CCOCCOCCOCCNc1nc(N2CCN(C(=O)[C@H](CCCCN)n3cc([C@@H](N)C(C)CC)nn3)CC2)nc(N2CCN(C(=O)[C@H](Cc3ccc(O)cc3)n3cc([C@@H](N)C(C)CC)nn3)CC2)n1 (stereo not given in full)	15.3% (inactive)
CCOC(=O)N1CCN(S(=O)(=O)c2ccc(-n3cnnn3)cc2)CC1	-6.35% (inactive)
COc1ccc2sc(N(CCCN(C)C)C(=O)c3ccc(S(=O)(=O)N(C)C4CCCCC4)cc3)nc2c1	15.3% (inactive)
COC(=O)c1ccc(CSc2ccc(S(=O)(=O)N3CCCCC3)cn2)cc1	8.71% (inactive)
O=C(CCCn1c(=O)[nH]c2cc(Cl)ccc2c1=O)NCCN1CCN(c2ccccc2)CC1	-5.22% (inactive)

SMILES	activation
C/C(=C\C(=O)c1cccnc1)Nc1ccc(C)c(C)c1	-1.12% (inactive)
CC(NC(=O)c1cccc(S(=O)(=O)N2CCc3ccccc3C2)c1)c1ccco1 (stereo not given)	7.07% (inactive)
CCCOc1ccc(C(=O)CCC(=O)OC(C)C(=O)Nc2ccc(NC(C)=O)cc2)cc1 (stereo not given)	11.5% (inactive)
Cc1c(/C=N\NC(=O)c2cc3ccccc3o2)c2ccccc2n1C	-8.02% (inactive)
COc1ccc(Cl)cc1NC(=O)CNc1ccccc1F	0.137% (inactive)
O=C(Cc1ccc(Br)cc1)NCCN1CCOCC1	7.04% (inactive)
CC(=O)c1cccc(NC(=O)c2cc(C)nn2-c2ccccc2)c1	-9.9% (inactive)
COc1ccc(C)cc1NC(=O)CSc1cccc[n+]1[O-]	6.31% (inactive)
COc1ccc2nc(C)cc(Nc3cccc(C(=O)O)c3)c2c1	-0.297% (inactive)
OCCNc1nc(Nc2ccc(Cl)c(Cl)c2)nc2ccccc12	47% (active)
COc1c(O)cc2oc(-c3ccc(O)c(O)c3)cc(=O)c2c1O	-4.25% (inactive)
Clc1ccc(C2[C@H]3CN(CC4CCCCC4)[C@H](c4ccccc4)C34CC2(c2cccnc2)C4)cn1 (stereo not given in full)	2.72% (inactive)
Nc1nc(SCC(=O)Nc2cc(C(F)(F)F)ccc2Cl)[nH]c(=O)c1NC(=O)c1ccco1	48.3% (active)
COc1ccccc1C(=O)COC(=O)CNS(=O)(=O)c1ccc(NC(C)=O)cc1	-5.62% (inactive)
Cc1sc2nc(CSCC(=O)NC3CCCCC3)[nH]c(=O)c2c1C	-10.1% (inactive)
Cc1nn(C)cc1S(=O)(=O)N1CCN(c2ccc(F)cc2)CC1	-3.96% (inactive)
COC(=O)c1cc(OC)c(OC)cc1NC(=O)CSc1ccc(C)cc1	-0.589% (inactive)
O=C(COc1ccccc1Cl)Nc1ccc(C(=O)c2ccc(C(=O)O)cc2)cc1	-0.74% (inactive)
CC(NC(=O)CCCC1CCCCC1)c1ccc(S(N)(=O)=O)cc1 (stereo not given)	-18.3% (inactive)
COc1ccc(C)cc1NC(=O)C(OC(=O)c1cccc(S(=O)(=O)N(C)c2ccccc2)c1)c1ccccc1 (stereo not given)	-8.39% (inactive)
CC(=O)NC(Cc1ccc(F)c(F)c1)C(=O)NC1CCN(c2nnnn2-c2ccccc2)CC1 (stereo not given)	-5.56% (inactive)
COC(=O)c1c(C(=O)OC)c(-c2cccc(C)c2)n2c1CS(=O)C2 (stereo not given)	-2.6% (inactive)
